Screening data: PubChem BioAssay, several laboratories
CYP2C19 inhib – blockers of cytochrome P450 2C19 activity – biochemical, luminescence, ADME assay, primary screen | CYP2C19 Supersomes, luciferin-H EGE luminescence, 30 min | inhibition, % at 5 µM | hit rate 21% among 96,000 | AID 778, 2007;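 active = CYP2C19 inhibition above a set limit at 5 µM in the primary screen, cut at about 50% in these data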;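 note: plate controls were negative control wells for no effect and 2.5 mM tranylcypromine positive control for full effect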
E-sel TNF inh – E-selectin induction blockers in HUVEC – imaging, immunofluorescence, high content, primary screen; AID 1246, 2008; hit rate 0.71% among 120,000; inhibition, % at 2 µM; HUVEC TNFa-induced E-selectin immunofluorescence;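 active = inhibition above the batch mean plus 3 SD, and confirmed as a hit on visual image review, cut at about 43% in these data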;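 note: 0% = TNF-stimulated DMSO wells and 100% = unstimulated control wells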
CYP2C9 inh – blockers of cytochrome P450 2C9 activity – biochemical, luminescence, ADME assay, primary screen; CYP2C9 Supersomes, luciferin-H conversion; hit rate 20% among 96,000; inhibition, % at 5 µM; P11712;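 active = blocking of liver enzyme CYP2C9 beyond about 50% at 5 µM, limit read from the data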
Target sequence (P11712 whole entry, looked up): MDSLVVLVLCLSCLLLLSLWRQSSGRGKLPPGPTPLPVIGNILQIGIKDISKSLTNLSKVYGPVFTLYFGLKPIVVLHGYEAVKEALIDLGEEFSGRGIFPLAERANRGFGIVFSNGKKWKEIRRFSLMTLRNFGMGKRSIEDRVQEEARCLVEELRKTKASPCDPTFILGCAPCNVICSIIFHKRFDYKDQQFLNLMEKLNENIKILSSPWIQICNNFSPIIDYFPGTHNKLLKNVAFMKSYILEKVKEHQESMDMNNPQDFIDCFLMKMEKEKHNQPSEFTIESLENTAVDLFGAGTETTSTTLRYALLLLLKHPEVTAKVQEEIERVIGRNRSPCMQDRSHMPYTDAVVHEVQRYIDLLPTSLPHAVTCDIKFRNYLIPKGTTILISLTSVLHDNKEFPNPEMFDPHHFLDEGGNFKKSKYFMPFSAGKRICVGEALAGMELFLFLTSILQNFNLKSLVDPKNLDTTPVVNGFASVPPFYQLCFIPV
CYP2C9 activ – human CYP2C9 activators, primary screen, biochemical, luminescence. Cytochrome P450 2C9 (Homo sapiens), P11712. recombinant CYP2C9, luciferin-H conversion; stronger effect = higher value; factor 1 = untreated enzyme, 0 = blocked. activation factor at 5 µM. hit rate 1.4% among 96,000;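 active = activation factor of 2 or more for CYP2C9 at a 5 µM dose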;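 note: 0 = sulfaphenazole-blocked wells and 1 = vehicle-only wells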
CYP2C19 activ – human CYP2C19 activators, primary screen, biochemical, luminescence. Cytochrome P450 2C19 (Homo sapiens), P33261. recombinant CYP2C19, luciferin-H EGE luminescence; stronger effect = higher value; 0 = fully inhibited enzyme, 1 = untreated enzyme. activation factor at 5 µM. 96,000 tested, under 10 active. AID 1025, 2008;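 active = activation factor of at least 2 at 5 µM in the primary screen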;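 note: 0 = wells with 2.5 mM tranylcypromine and 1 = vehicle-only wells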
cytoskel mod – modifiers of F-actin cytoskeleton organization, primary screen, imaging, HUVEC, phalloidin staining, high-content imaging; HUVEC TNFa F-actin phalloidin imaging; inhibition, % at 2 µM; hit rate 0.18% among 91,000;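 active = inhibition above the batch mean plus 3 SD and confirmed as a hit by visual image inspection, cut at about 30% in these data, passing the limit was not always enough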
* = called active by the depositor; nt = no result shown. This is a sample that favours compounds with a hit; in the whole collection about 22% have one here.

SMILES	CYP2C19 inhib	E-sel TNF inh	CYP2C9 inh	CYP2C9 activ	CYP2C19 activ	cytoskel mod
CCOC(=O)N1CCN(c2nc3ccccc3nc2C(C#N)C(=O)NCCc2ccccc2)CC1 (configuration not stated)	65*	-16	73*	0.3	0.3	-9
COC(c1ccccc1)c1c(-c2ccccc2)nn(C)c1Cl (configuration not stated)	94*	nt	71*	0.3	0.1	nt
O=C(Nc1ccccc1O)c1ccccc1O	-34	-17	63*	0.4	1.3	1
O=C(O)C1CCCCC1C(=O)Nc1ccc(Cl)cc1Cl (configuration not stated)	37	11	22	0.8	0.6	-1
CC(C)Oc1cccc(-c2cc(C(=O)N3CCN(c4ncccn4)CC3)c3ccccc3n2)c1	29	5	84*	0.2	0.7	-4
COc1ccc(NC(=O)COC(=O)CCCc2c[nH]c3ccccc23)cc1	84*	15	81*	0.2	0.2	-16
O=C(CN(C1CC1)S(=O)(=O)c1ccc(S(=O)(=O)NC2CCCCC2)cc1)Nc1ccccc1	97*	26	96*	0	0	-2
O=C(NCc1ccco1)c1ccccc1-c1ccc(C(F)(F)F)cc1	39	-3	34	0.7	0.6	-12
CCOCCCNC(=O)c1ccc2c(c1)OCO2	-8	-17	-12	1.1	1.1	-4
COc1ccccc1N1CCN(C(c2cccs2)C(C)NS(=O)(=O)c2ccccc2)CC1 (configuration not stated)	72*	-20	86*	0.1	0.3	nt
CC(=O)Nc1ccc(S(=O)(=O)NCC2CCC(C(=O)NCCC3=CCCCC3)CC2)cc1 (configuration not stated)	5	5	48	0.5	1	nt
O=C(COC(=O)C1CCN(S(=O)(=O)c2cccs2)CC1)Nc1ccccc1	nt	-23	nt	nt	nt	nt
CCOc1ccc2nc(SCC(=O)c3ccc(C)s3)sc2c1	51*	8	12	0.9	0.5	-10
O=C(N/N=C/C1C(c2ccccc2)C1(Cl)Cl)c1cccc(Br)c1 (configuration not stated)	18	-28	70*	0.3	0.8	-12
O/N=C/c1cc(Cl)ccc1OCc1cccc2ccccc12	53*	-13	76*	0.2	0.5	4
CCOc1ccc(-c2nc(-c3ccc(OC)cc3)no2)cc1OCC	4	-7	13	0.9	1	-6
COCCN(C(=O)CCCC(=O)Nc1ccccn1)C(C(=O)NC1CCCC1)c1ccc(C)cc1 (configuration not stated)	47	nt	28	0.7	0.5	-16
CCOC(=O)C1(CCOc2ccccc2)CCN(Cc2ccc(NC(C)=O)cc2)CC1	nt	-2	nt	nt	nt	nt
COC(=O)c1cccc(OCC(O)Cn2ccnc2)c1 (configuration not stated)	100*	-32	88*	0.1	0	nt
O=C(OCN1C(=O)c2ccccc2C1=O)c1ccc2c(=O)n3c(nc2c1)CCC3	nt	-4	nt	nt	nt	3
CCc1nc(OCC(=O)c2ccccc2)c(C#N)c2c1COC(C)(C)C2	47	-27	28	0.7	0.5	-14
Cc1cccc(N(CC(=O)N/N=C/c2cc([N+](=O)[O-])ccc2Cl)S(C)(=O)=O)c1C	53*	13	33	0.7	0.5	20
O=C(/C=C/c1ccc(OCCCF)cc1)NCc1ccc(Cl)cc1	34	24	10	0.9	0.7	-4
Cn1nnnc1SCCNCc1cccc2ccccc12	86*	-18	15	0.8	0.1	-3
CC(=O)Nc1sc2c(c1CN1CCN(c3ccccn3)CC1)CCCC2	82*	-10	31	0.7	0.2	15
SMILES	CYP2C19 inhib	E-sel TNF inh	CYP2C9 inh	CYP2C9 activ	CYP2C19 activ	cytoskel mod
Cc1noc(/C=C/N(C)C)c1S(=O)(=O)N1CCCC(C(=O)NCc2ccc(F)cc2)C1 (configuration not stated)	46	16	73*	0.3	0.5	3
COc1ccccc1N1CCN(C(=O)COc2ccc(Cl)cc2)CC1	80*	-40	52*	0.5	0.2	nt
OCCNCc1cc(Br)ccc1OCc1ccc(Cl)cc1	53*	-13	-3	1	0.5	23
CCC1(CC)C(=O)N(C)C(=O)NC1=Nc1ccccc1	19	-4	12	0.9	0.8	28
CCCCC(=O)NC1(C(F)(F)F)C(=O)Nc2c1c(=O)n(C)c(=O)n2C (configuration not stated)	11	nt	0	1	0.9	33
FC(F)(F)c1ccccc1C1C2=C(Nc3ncnn31)c1ccccc1CCC2 (configuration not stated)	25	-18	8	0.9	0.7	-21
CCOc1cc(C(=O)OCC(=O)NCc2ccco2)cc(OCC)c1OCC	58*	-22	57*	0.4	0.4	2
CCN(CC(=O)NC)S(=O)(=O)c1ccc(C)cc1	21	-32	-30	1.3	0.8	4
O=C(Nc1ccc(Cl)c(Cl)c1)N1CCSCC1	nt	-3	nt	nt	nt	-10
O=C1c2ccccc2NC(c2ccccc2)N1c1ccc(O)cc1 (configuration not stated)	21	nt	45	0.6	0.8	14
CCOc1ccccc1CSc1nc2ccccc2[nH]1	nt	10	nt	nt	nt	nt
COCCOC(=O)c1c(NC(=O)CN2CCOCC2)sc(C(N)=O)c1C	6	72*	32	0.7	0.9	-14
O=C(Oc1ccc2c3c(c(=O)oc2c1)CCCC3)c1ccco1	24	-28	-114	2.1*	0.8	-5
CCOC(=O)c1cc(C(=O)OCC)cc(-n2cc(O)c(C(=O)OCC)n2)c1	-7	-7	-10	1.1	1.1	3
COc1ccc(NC(=O)c2cc(CN3C(=O)c4ccccc4C3=O)ccc2OC)cn1	33	-5	78*	0.2	0.7	-10
CC(C)(CC(=O)N1CCN(c2ccc(Cl)cc2)CC1)CC1=NS(=O)(=O)c2ccccc2N1	64*	-18	79*	0.2	0.4	nt
CCCNC(=O)NC(=O)COC(=O)c1cccc(NS(=O)(=O)c2ccc(F)c(F)c2)c1	nt	22	nt	nt	nt	nt
CN(C)c1ccc(C(=O)c2ccccc2)cc1	88*	3	-9	1.1	0.1	-4
O=C(NCc1ccccn1)c1ccc(=O)oc1	-6	15	-3	1	1.1	-38
Cc1cc(-c2nnc(-c3cc4ccccc4oc3=O)o2)c(C)n1-c1ccccc1	6	-14	7	0.9	0.9	nt
CC1CCCC(C)N1S(=O)(=O)c1ccc(S(=O)(=O)NCCc2ccncc2)cc1 (configuration not stated)	nt	14	nt	nt	nt	-9
N#Cc1ccc(CSc2nnc(-c3ccccn3)n2-c2ccccc2)cc1	78*	7	43	0.6	0.2	3
COCCn1c(SCC(=O)N2CCC(C)CC2)nc2ccccc2c1=O	44	-10	39	0.6	0.6	nt
COc1cccc(Oc2coc3c(CN4CCOCC4)c(O)ccc3c2=O)c1	4	nt	30	0.7	1	-7
COc1ccc(S(=O)(=O)N2CCCC2C(=O)NCc2cccs2)cc1 (configuration not stated)	68*	16	-210	3.1*	0.3	6
